Drawing on the supplement of paper PMC6555819, this text covers PBM binding z-score for 40 sequences.

This assay relates to VDR:RXRa (NR concentration 270 nM, RXRa partner concentration 90 nM). Put plainly: PBM binding z-score (relative to random genomic background probes); higher = stronger binding; sequences stand for … in GC…GCGATTGACAGCGTAGAATGAAGG
As for the experimental part: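 Protein-binding microarray (Agilent 4x180K custom design, double-stranded 60-nt probes: 5' GC cap, 34-nt variable region, 24-nt constant primer region; full probe sequence given). Purified or IVT nuclear receptor:RXRα heterodimers (3:1 NR:RXRα, mostly 270:90 nM) or homodimers were incubated for 1 h in PBS with 2% milk and no ligand, then detected with Alexa488 antibodies. Fluorescence from o1-orientation probes (~5 replicates averaged) was converted to z-scores against 500 random hg19 background probes. Variable regions are seed direct-repeat (DR0–DR5) sites, all their single-nucleotide variants and half-site ablations.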
As to GATACAGGGTCAGGTAGAGGCCAGAGTATGGAAA, the PBM binding z-score came to 3.35.
The figure for CAAACTAGGGCAAAGGTCAAAGTCGAGCCAACCA is 5.41.
In turn, AATACAGGGTCATCGTAGGCCGGAGTACGCACAG displayed a PBM binding z-score of 4.89.
The sequence ATCTCTAGGTAAAGTTCAATGAAAGATCGATAGA registered a PBM binding z-score of 2.5.
Regarding TGAATGAGGTTAAAGTTCAGGGAACGTGGCGTCG, the PBM binding z-score stood at 4.37.
The figure for TCTTTTAGATCAAGCAGGTTAAGAAAGCCTGAGT is 0.762.
ATCTCTAGATAACCAAGTTCAGTGAATGCCGAAC came in with a PBM binding z-score of 1.16.
The figure for TCTTGTAGAGCAATAGAGGTTAAGAAAGTGCGCT is 1.18; for CCGACTGGGGCAAAGGTTAGCATACTCAGTACGA it is 0.691.
For AGAATGAGGTTATACGTAGACCAGGGAAGAAAGT, the PBM binding z-score was found to be 1.18.
The figure for TCTTGTAGAGCAAAGGTTAAGAAAGCCGAAGCCT is 0.679.
The figure for ACTCGGAGGAGAAAGGTCAGAGCTACGCCAGTGA is 2.16.
The figure for ACAGACAGGTGAGTGAAGGTGACTCAGCTGGACG is -0.119.
For the sequence AGAATGAGGTTCTTAAGATCAGGGAATTGCGGTC, the PBM binding z-score was 0.0724.
The figure for CCGACTGGGGCAAGGTTACCACAACGCACAGCCA is 0.188.
As to TCAGACAGGTGAAGCTAACTCAGGTACGCAGTCG, the PBM binding z-score worked out at 0.334.
CAAACTAGGTGACCGGAAGGTCAAAGTCCGCATG had a PBM binding z-score of 4.
ATCGAAAGATCGTGAGGTGAGTATACAGAAAGGC: the PBM binding z-score is -0.0654.
AGAACGAGGGCACGCTGAGATGATAGCAGAGTAG returned a PBM binding z-score of 0.702.
For CCTATTAGTTGACCATAAGGGCAACCGCAGCTCG, the PBM binding z-score came to 0.982.
Regarding AGTCTAAGTTCAGGACGAGGTAACGTAAAGCACG, the PBM binding z-score stood at 2.58.
As to TTACCAAGGTGAGCTGGGGTCGTTGATCCAACTC, the PBM binding z-score turned out to be 4.15.
Take AGAAAGAGGTTATTAAGATCAGGGAATTGCGGTC: the PBM binding z-score was 2.57.
The figure for GCTTACGGGTTAAAGGTTATAGCATGAATAGAAT is 3.18; for CCTTACGGGACACTGACAGGTTATAGCATTTGGA it is -0.00746; for GCTTACGGGTCAAAGTTTATAGCATGAATAGAAT it is 4.3.
The figure for CAAACTAGGTCACGAACGGTCAAAGTCGAATGAC is 4.04; for ACCTCTAGGTAAGACTCAGTTCAGTGAAGAACGC it is 0.00811; for TCTTGTAGATCAACAGAGGTTAAGAAAGTGCGCT it is 2.03.
As to ACAGACAGGTGAGTGAAGGTAACTCACCTGGACG, the PBM binding z-score is -0.173.
The figure for TCTTGTAGATCAAGGAGGTTAAGAAAGCCTGAGT is 1.26; for CGTCAAAGTTCAACTAAGGTAACGTTAAGCACGC it is 4.69; for TCTAGTTGGTCAGAGGTCACACACTCGAAATGCG it is 4.95.
The figure for ACTTACGGGTCAACGAGGTTATTGCACGCGTATA is 8.05; for GCTAGTTGGCCAGTAAAAGGTCACACACCGGTCG it is 3.73.
Sequence GCGACTGGGGCATCAGCAGGCTACCATAACTTAA yielded a PBM binding z-score of -0.769.
The figure for GCAGACAGGTGAAACGCAGGTAACACAGGGTGGC is -0.439.
In turn, TATACAGGGTCAAAGGCCAGAGTGCGAATGTCGA had a PBM binding z-score of 4.88.
The figure for TCATATAGGTAAAAGGTGAAAGTGGGTGTGGTAA is 2; for GCTGACGGGTCAAAGGTTATAGCATGAATAGAAT it is 5.27.
